SMILES strings stand for the structures.

Assay [1] concerns the target T1, Aspartate--tRNA(Asp/Asn) ligase (Mycobacterium tuberculosis (strain ATCC 25618 / H37Rv)) (UniProt P9WFW3). Further: in the data most compounds retested in dose-response had high values.
T1 sequence (whole entry): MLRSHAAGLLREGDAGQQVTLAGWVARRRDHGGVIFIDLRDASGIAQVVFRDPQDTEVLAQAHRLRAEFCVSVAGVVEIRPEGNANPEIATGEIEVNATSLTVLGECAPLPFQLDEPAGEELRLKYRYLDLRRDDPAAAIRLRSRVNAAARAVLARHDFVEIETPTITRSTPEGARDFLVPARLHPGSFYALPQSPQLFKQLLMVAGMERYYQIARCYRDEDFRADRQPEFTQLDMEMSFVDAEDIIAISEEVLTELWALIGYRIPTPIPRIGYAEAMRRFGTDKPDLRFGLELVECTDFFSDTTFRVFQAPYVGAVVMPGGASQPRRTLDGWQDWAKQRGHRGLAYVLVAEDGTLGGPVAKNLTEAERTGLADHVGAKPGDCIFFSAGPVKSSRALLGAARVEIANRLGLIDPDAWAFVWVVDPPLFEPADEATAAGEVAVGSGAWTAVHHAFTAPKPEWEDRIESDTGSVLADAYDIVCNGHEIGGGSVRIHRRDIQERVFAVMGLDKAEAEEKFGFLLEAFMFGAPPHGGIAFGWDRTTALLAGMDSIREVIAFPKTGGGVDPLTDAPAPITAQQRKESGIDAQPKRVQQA
The experiment in a line: Assay for Asp RNA synthetase-1 from Mycobacterium tuberculosis. Conditions: 30 µM. Set-up: scale not given: direction of the effect not stated beside the values. In kind it is functional.

Assay [2] deals with Shiga toxin 2 (Escherichia coli O157:H7) (UniProt P09385+P09386). The experiment in a line: E. coli 0.157:H7 Shiga Toxin SOP - stx2 screening assay. Conditions: 30 µM. More on the design: scale not given: direction of the effect not stated beside the values. In kind it is functional.

For `O=C(NCC1CC1)N1CCN(Cc2ccc3c(c2)OCCO3)CC1`, the results for the Percent Effect in assay [1] and in assay [2] were 0.365% and 16.2%, respectively.

Regarding `CC(C)NC(=O)CC1COC2(CCN(Cc3ccccc3)CC2)C1` (centres undefined), the values for the Percent Effect in assay [1] and in assay [2] were -2.02% and -36%, respectively.

Regarding `Cc1cc(C)cc(OCCC(=O)N2CCOCC2c2ncon2)c1` (centres undefined), the Percent Effect in assay [1] is 5.48%; in assay [2] it was 33.2%.

As to `CC(=O)N1CCC(CN2CCN(Cc3nccn3C)C(C)C2)CC1` (centres undefined), the Percent Effect in assay [1] worked out at 7.78%; in assay [2] it was 18.6%.

For `O=C(NCc1nnc2n1CCC2)N(Cc1ccco1)C1CC1`, the Percent Effect in assay [1] is 1.06%; in assay [2] it was -5.54%.

Consider `Cc1cccc(CN2C(=O)CCC23CCN(c2ncc(F)cn2)CC3)n1`, for which the Percent Effect in assay [1] was -0.66%; in assay [2], -5.21%.

Take `COc1ccc(CNC(=O)NCc2c(C)cc(C)[nH]c2=O)cc1`: the Percent Effect in assay [1] stood at 4.97%; in assay [2], 34.9%.

On to `COc1ccnc(N2CCN(CC(=O)N3CCOCC3)CC2)n1`, for which the Percent Effect in assay [1] was -1.91%; in assay [2] it was 26.3%.

For `CCOCC(=O)N1C[C@@H]2COC[C@H](c3nc(C)no3)[C@@H]2C1`, the Percent Effect was 2.15% in assay [1] and -13.8% in assay [2].

Consider `CNC(=O)CN1CCCC12CCN(C(=O)c1ccc(F)cc1)CC2`, for which the Percent Effect is -5.42% in assay [1] and -14.4% in assay [2].

Consider `O=C(c1cccc(CNCC2CNc3ccnn3C2)c1)N1CCCC1` (centres undefined), for which the Percent Effect in assay [1] was -1.15%; in assay [2], -3.83%.

For `O=C(c1ccc2[nH]ccc2c1)N1CCn2cnc(COCC3CC3)c2C1`, the Percent Effect in assay [1] was 7.07%; in assay [2], -13.5%.

On to `CC(C)(C)c1nc(CN(Cc2cccs2)C2CCS(=O)(=O)C2)no1` (centres undefined), for which the Percent Effect was determined as 1.32% in assay [1] and 24.2% in assay [2].

Consider `CCOCCCNC(=O)c1ccccc1S(C)(=O)=O`, for which the Percent Effect was -2.28% in assay [1] and 0.226% in assay [2].

For the compound `O=C(NCCN1CCCc2ccccc21)c1scnc1Cl`, the Percent Effect in assay [1] was -4.16%; in assay [2], 0.202%.

On to `COCCN(CCc1ccccc1)Cc1nc2c(cnn2C)c(=O)[nH]1`, for which the values for the Percent Effect in assay [1] and in assay [2] were 1.95% and 29.5%, respectively.

With `COC(=O)C(NC(=O)c1ccco1)c1cc(F)ccc1F` (centres undefined), the Percent Effect is -3.92% in assay [1] and 7.37% in assay [2].
